# According to the supplement of paper PMC3334620:
# In all, about 33,000 sequences were measured (“E-score (-0.5 to 0.5)”: median about -8e-05, highest 2% from about 0.23 on). For the sample, the highest values were picked, then their nearest neighbours and some sequences at random.
# Target: T1, Nrg2 (UniProt P38082)
# T1 sequence: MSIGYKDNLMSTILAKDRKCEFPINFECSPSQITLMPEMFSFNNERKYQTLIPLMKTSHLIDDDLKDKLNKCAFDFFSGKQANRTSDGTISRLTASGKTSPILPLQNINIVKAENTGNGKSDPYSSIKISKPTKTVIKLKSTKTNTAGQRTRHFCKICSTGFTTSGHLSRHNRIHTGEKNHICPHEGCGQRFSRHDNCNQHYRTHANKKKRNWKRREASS
# Experiment: PBM E-score (8-mer binding enrichment) (E-score (-0.5 to 0.5)); higher = stronger / more preferred TF binding
# Settings: protein concentration: 100 nM; construct: GST-full length
# Protocol: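 Universal 'all 10-mer' protein binding microarrays (Agilent AMADID 015681) probed with GST-tagged S. cerevisiae TFs (full-length or DBD) made by in vitro transcription/translation (PURExpress), about 100-200 nM. Bound TF was detected with fluorescent anti-GST. Each ungapped 8-mer (which stands for itself and its reverse complement) is scored by the PBM enrichment score (E-score), a modified Wilcoxon-Mann-Whitney statistic from -0.5 to +0.5, computed with the Universal PBM Analysis Suite. Scale: above 0.35 generally sequence-specific binding.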
row,Sequence,PBM E-score
1,AGCAAAGA,-0.0188
2,GAATAATA,0.238
3,ATCTCCAC,-0.0729
4,AGGGACGA,0.248
5,AAATGCGC,0.272
6,ACGGACCG,-0.252
7,ACTAGTAT,0.246
8,GATGCAAA,0.0177
9,CGATATTC,0.153
10,GCTCGACC,-0.0125
11,TAAATAGA,-0.125
12,ACCGCGGG,0.171
13,CCGACAGA,0.141
14,TAACCCAA,-0.00379
15,AAACTGCG,-0.0689
16,CGAGCTCC,0.12
17,CCGCCCTC,-0.112
18,CAAACCAA,0.214
19,ACGATCGA,0.0838
20,CAACTTAG,0.221
21,GTCAAACA,-0.117
22,GTAATCGA,0.154
23,AAATTGTA,0.0349
24,AAGATCGT,0.0712
25,ATCTCGCG,0.282

row,Sequence,PBM E-score
1,CACGCAGG,0.0602
2,CTTGATGC,-0.0811
3,CGCGCTGA,0.0409
4,CATGTTGC,-0.0978
5,CACAGGCA,0.0159
6,AACTAATA,0.354
7,ACCAAGTG,-0.0903
8,ACGCCCCA,0.179
9,CAAGAACC,0.172
10,AAATTGCA,0.232
11,GACTAGGA,-0.0424
12,ACACTCTC,0.104
13,GGAAATGA,0.25
14,ATAATTAA,0.264
15,AGGAAAAC,0.151
16,GCCTAAGA,-0.0546
17,GGAATTAA,0.153
18,ACCAGAAG,-0.134
19,CGTCCTTA,-0.0686
20,AACCTTGC,-0.0724
21,CCTATCAC,-0.00258
22,AACGGCAA,0.156
23,CGCGAAAG,0.122
24,AACGGCAC,-0.244
25,CGAAATCC,0.199

row,Sequence,PBM E-score
1,TCCAGGGA,0.242
2,GAATTCGC,0.141
3,GGGGTCTA,0.203
4,AGGGTCTC,0.308
5,CCGCCAGA,-0.0239
6,ATCTAACC,0.0422
7,CGAAGACG,-0.0796
8,ATCAAAAA,0.237
9,GGGATCAA,-0.0876
10,AACATAAC,0.134
11,ACAGGGTG,0.0367
12,ATCCGATA,0.00821
13,CTTGGAAA,0.0285
14,GGAACTCC,0.0233
15,ATAGGAAC,-0.0698
16,CCGCGCAG,0.0598
17,CAGGCGCG,0.231
18,ACCAACAT,0.0787
19,ATTAGTGG,0.15
20,GAGTTTCA,0.00699
21,AATTCGCT,0.318
22,AATAGTTG,0.248
23,ATAAAAAA,0.0337
24,GATATTAA,0.147
25,ATATTATG,0.304

row,Sequence,PBM E-score
1,TATAAAAA,0.164
2,CCTAACGA,-0.038
3,GTGGCAGA,-0.276
4,CGCGGGGC,0.0564
5,GAAGGAAA,-0.238
6,AGCGCACT,-0.0126
7,ATTTCCAA,-0.0757
8,AACAAGTT,-0.0278
9,AGACGCTA,-0.138
10,ACTCTATG,0.056
11,AGAGTTGA,-0.073
12,CCAGGGAA,0.0205
13,ATGGGGTC,0.299
14,AGGCTTTG,-0.058
15,CAGTATTA,0.244
16,AATATAGG,0.229
17,AAGCGGAA,-0.0181
18,ATTCGGGG,0.243
19,CACCGTGA,-0.113
20,GAATGAGA,0.114
21,CGAATGAG,0.0496
22,CCTCCAAA,-0.0762
23,GCAGGGGA,-0.192
